Laboratory results published in PubChem BioAssay AID1159580 (chemical genetic matrix, 2015).
Values joined by “and” are separate entries in the source; they are usually repeats but may differ in a detail not shown here. Equal values may be shown once. The campaign covered roughly 5,500 compounds. About 2,000 (36%) were called active. Inconclusive results (about 18%) are left out. No stated cut-off is given here; in the data, active means normalized growth mostly below about 0.91 (no sharp cut-off); inconclusive means no clear call, values can overlap the other calls; inactive means mostly above about 0.92. This is one part of the list.

Assay: chemical genetic growth profiling, strain panel (AID 1159580);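 further: tested at 20 µM; growth read once vehicle control cultures reached saturation at 30 °C; 1 = growth at the plate median or of vehicle wells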
Settings: S. cerevisiae deletion strains, growth OD

Measured: normalized growth

CCOC(=O)c1ccc(N)cc1
inactive: locus YAL021C, strain ccr4, stronger effect = lower value 1.03 | locus YAL026C, strain drs2, stronger effect = lower value 1 | locus YAL030W, strain snc1, stronger effect = lower value 1.01 | locus YBL061C, strain skt5, stronger effect = lower value 0.999 | locus YBR009C, strain hhf1, stronger effect = lower value 0.98 | locus YBR021W, strain FUR4, stronger effect = lower value 0.998 | locus YBR023C, strain chs3, stronger effect = lower value 1.03 | locus YBR171W, strain sec66, stronger effect = lower value 1.03 | locus YBR229C, strain ROT2, stronger effect = lower value 0.999 | locus YBR231C, strain swc5, stronger effect = lower value 1 | locus YBR279W, strain paf1, stronger effect = lower value 1 | locus YCL011C, strain gbp2, stronger effect = lower value 0.987 | locus YCL016C, strain dcc1, stronger effect = lower value 1.01 | locus YCL029C, strain bik1, stronger effect = lower value 0.993 | locus YCL061C, strain MRC1, stronger effect = lower value 1.01 | locus YCL069W, strain vba3, stronger effect = lower value 0.993 | locus YCR088W, strain abp1, stronger effect = lower value 1.01 | locus YDL005C, strain med2, stronger effect = lower value 1.01 | locus YDL035C, strain GPR1, stronger effect = lower value 1.01 | locus YDL040C, strain nat1, stronger effect = lower value 1.01 | locus YDL074C, strain BRE1, stronger effect = lower value 0.994 | locus YDL101C, strain DUN1, stronger effect = lower value 0.993 | locus YDL185W, strain tfp1, stronger effect = lower value 0.994 | locus YDL192W, strain arf1, stronger effect = lower value 1.01 | locus YDR001C, strain nth1, stronger effect = lower value 0.999 | locus YDR069C, strain doa4, stronger effect = lower value 1.04 | locus YDR101C, strain arx1, stronger effect = lower value 1.01 | locus YDR137W, strain rgp1, stronger effect = lower value 1.01 | locus YDR150W, strain NUM1, stronger effect = lower value 0.993 | locus YDR159W, strain sac3, stronger effect = lower value 1 | locus YDR162C, strain NBP2, stronger effect = lower value 0.999 | locus YDR195W, strain ref2 1.09 | locus YDR297W, strain sur2, stronger effect = lower value 1.01 | locus YDR318W, strain mcm21, stronger effect = lower value 0.994 | locus YDR334W, strain swr1, stronger effect = lower value 1.02 | locus YDR335W, strain msn5, stronger effect = lower value 1.02 | locus YDR388W, stronger effect = lower value 0.989 | locus YDR392W, strain spt3, stronger effect = lower value 0.941 | locus YDR502C, strain sam2, stronger effect = lower value 0.987 | locus YEL003W, strain gim4, stronger effect = lower value 1.02 | locus YEL037C, strain rad23, stronger effect = lower value 1.01 | locus YEL061C, strain CIN8 (second series), stronger effect = lower value 1.04 | locus YEL061C, strain CIN8, stronger effect = lower value 1.01 | locus YER015W, strain faa2, stronger effect = lower value 1.01 | locus YER016W, strain bim1, stronger effect = lower value 0.972 | locus YER110C, stronger effect = lower value 0.995 | locus YER111C, strain swi4, stronger effect = lower value 1 | locus YER155C, strain BEM2 (second series), stronger effect = lower value 0.952 | locus YER155C, strain BEM2, stronger effect = lower value 1.01 | locus YER167W, strain BCK2, stronger effect = lower value 1 | locus YFR010W, strain ubp6, stronger effect = lower value 1.02 | locus YGL078C, strain dbp3, stronger effect = lower value 0.996 | locus YGL086W, strain mad1, stronger effect = lower value 0.993 | locus YGL167C, strain pmr1, stronger effect = lower value 1.03 | locus YGL173C, strain kem1, stronger effect = lower value 0.998 | locus YGL227W, strain vid30, stronger effect = lower value 1.02 | locus YGL240W, strain doc1, stronger effect = lower value 0.996 | locus YGL248W, strain PDE1, stronger effect = lower value 0.997 | locus YGL253W, strain hxk2, stronger effect = lower value 1.01 | locus YGR135W, strain pre9, stronger effect = lower value 0.99 | locus YGR252W, strain gcn5, stronger effect = lower value 0.959 | locus YHR013C, strain ard1, stronger effect = lower value 1.04 | locus YHR027C, strain rpn1, stronger effect = lower value 1.01 | locus YHR030C, strain SLT2, stronger effect = lower value 1.01 and 1.02 | locus YHR079C, strain IRE1 (second series), stronger effect = lower value 0.994 | locus YHR079C, strain IRE1, stronger effect = lower value 0.993 | locus YHR094C, strain hxt1, stronger effect = lower value 0.984 | locus YHR129C, strain ARP1, stronger effect = lower value 1 | locus YHR142W, strain chs7, stronger effect = lower value 0.963 | locus YHR200W, strain rpn10, stronger effect = lower value 0.989 | locus YIL066C, strain RNR3, stronger effect = lower value 1.02 | locus YIL073C, strain SPO22, stronger effect = lower value 0.943 | locus YIL125W, strain kgd1, stronger effect = lower value 0.991 | locus YIR030C, strain dcg1, stronger effect = lower value 0.997 | locus YJL092W, strain hpr5, stronger effect = lower value 1.02 | locus YJL095W, strain BCK1 (second series), stronger effect = lower value 1.01 | locus YJL095W, strain BCK1, stronger effect = lower value 0.995 and 0.999 | locus YJL115W, strain asf1, stronger effect = lower value 1.02 | locus YJL129C, strain trk1, stronger effect = lower value 1.04 | locus YJL134W, strain LCB3, stronger effect = lower value 1 | locus YJL154C, strain vps35, stronger effect = lower value 1.01 | locus YJL164C, strain tpk1, stronger effect = lower value 0.982 | locus YJL166W, strain qcr8, stronger effect = lower value 1.01 | locus YJL168C, strain set2, stronger effect = lower value 0.992 | locus YJL187C, strain SWE1 (second series), stronger effect = lower value 0.985 | locus YJR043C, strain POL32, stronger effect = lower value 1.02 | locus YJR066W, strain TOR1, stronger effect = lower value 0.966 | locus YKL009W, strain mrt4, stronger effect = lower value 0.976 | locus YKL068W, stronger effect = lower value 0.993 | locus YKL085W, strain MDH1 (second series), stronger effect = lower value 0.996 | locus YKL085W, strain MDH1, stronger effect = lower value 0.996 | locus YKL160W, strain elf1, stronger effect = lower value 1.02 | locus YKL190W, strain CNB1, stronger effect = lower value 0.988 | locus YKR001C, strain vps1, stronger effect = lower value 0.987 | locus YKR091W, strain srl3, stronger effect = lower value 1.01 | locus YLL001W, strain dnm1, stronger effect = lower value 1.01 | locus YLL026W, stronger effect = lower value 1.02 | locus YLL041C, strain sdh2, stronger effect = lower value 1.02 | locus YLR027C, strain aat2, stronger effect = lower value 1 | locus YLR039C, strain RIC1, stronger effect = lower value 1.01 | locus YLR058C, strain SHM2, stronger effect = lower value 0.999 | locus YLR102C, strain apc9, stronger effect = lower value 0.989 | locus YLR113W, strain HOG1, stronger effect = lower value 0.979 | locus YLR221C, strain rsa3, stronger effect = lower value 1.01 | locus YLR258W, strain gsy2, stronger effect = lower value 0.998 | locus YLR262C, strain YPT6 (second series), stronger effect = lower value 1.03 | locus YLR262C, strain YPT6, stronger effect = lower value 0.988 | locus YLR268W, strain sec22, stronger effect = lower value 0.991 | locus YLR320W, strain mms22, stronger effect = lower value 0.978 | locus YLR330W, strain CHS5, stronger effect = lower value 1.01 | locus YLR342W, strain FKS1 (second series), stronger effect = lower value 1.03 | locus YLR342W, strain FKS1, stronger effect = lower value 1 | locus YLR357W, strain rsc2, stronger effect = lower value 1.05 | locus YLR370C, strain arc18, stronger effect = lower value 1.01 | locus YLR371W, strain rom2, stronger effect = lower value 0.994 | locus YLR384C, strain iki3, stronger effect = lower value 1.02 | locus YLR418C, strain cdc73, stronger effect = lower value 0.988 | locus YML016C, strain PPZ1, stronger effect = lower value 1 | locus YML032C, strain rad52, stronger effect = lower value 0.995 | locus YML120C, strain ndi1, stronger effect = lower value 1.02 | locus YML124C, strain tub3, stronger effect = lower value 0.992 | locus YMR058W, strain fet3, stronger effect = lower value 1.03 | locus YMR078C, strain ctf18, stronger effect = lower value 0.998 | locus YMR125W, strain sto1, stronger effect = lower value 1.01 | locus YMR129W, stronger effect = lower value 1.01 | locus YMR205C, strain PFK2, stronger effect = lower value 1.01 | locus YMR223W, strain ubp8, stronger effect = lower value 0.997 | locus YMR231W, strain pep5, stronger effect = lower value 1.01 | locus YMR263W, strain SAP30, stronger effect = lower value 1 | locus YMR307W, strain GAS1, stronger effect = lower value 1.09 | locus YNL067W, strain RPL9B, stronger effect = lower value 0.975 | locus YNL071W, strain lat1, stronger effect = lower value 0.983 | locus YNL183C, strain NPR1, stronger effect = lower value 0.949 | locus YNL209W, strain ssb2, stronger effect = lower value 0.993 | locus YNL233W, strain BNI4, stronger effect = lower value 1.01 | locus YNL248C, strain rpa49, stronger effect = lower value 1 | locus YNL250W, strain rad50, stronger effect = lower value 0.983 | locus YNL271C, strain bni1, stronger effect = lower value 0.993 | locus YNL298W, strain CLA4, stronger effect = lower value 1.01 | locus YNL307C, strain MCK1, stronger effect = lower value 0.986 | locus YNL322C, strain KRE1 (second series), stronger effect = lower value 1.01 | locus YNR049C, strain mso1, stronger effect = lower value 1.02 | locus YNR052C, strain pop2, stronger effect = lower value 0.987 | locus YOL006C, strain TOP1, stronger effect = lower value 1.03 | locus YOL012C, strain htz1 0.986 | locus YOL147C, strain pex11, stronger effect = lower value 0.993 | locus YOR001W, strain rrp6, stronger effect = lower value 1.02 | locus YOR061W, strain CKA2, stronger effect = lower value 0.996 | locus YOR069W, strain VPS5, stronger effect = lower value 0.998 | locus YOR070C, strain gyp1, stronger effect = lower value 0.989 | locus YOR080W, strain dia2, stronger effect = lower value 1.03 | locus YOR083W, strain WHI5, stronger effect = lower value 1.01 | locus YOR106W, strain vam3, stronger effect = lower value 1.02 | locus YOR136W, strain idh2, stronger effect = lower value 0.98 | locus YOR144C, strain elg1, stronger effect = lower value 0.997 | locus YOR184W, strain ser1, stronger effect = lower value 0.991 | locus YOR231W, strain MKK1, stronger effect = lower value 0.989 | locus YOR265W, strain rbl2, stronger effect = lower value 1.01 | locus YOR270C, strain vph1, stronger effect = lower value 0.973 | locus YOR290C, strain snf2, stronger effect = lower value 0.988 | locus YOR316C, strain cot1, stronger effect = lower value 0.989 | locus YPL051W, strain arl3, stronger effect = lower value 1.02 | locus YPL055C, strain LGE1, stronger effect = lower value 1 | locus YPL078C, strain atp4, stronger effect = lower value 1.03 | locus YPL106C, strain sse1, stronger effect = lower value 0.946 | locus YPL240C, strain hsp82, stronger effect = lower value 1.02 | locus YPL241C, strain CIN2, stronger effect = lower value 1 | locus YPL256C, strain CLN2, stronger effect = lower value 0.983 | locus YPR119W, strain clb2, stronger effect = lower value 0.99 | locus YPR141C, strain kar3, stronger effect = lower value 0.999 | locus YPR163C, strain tif3, stronger effect = lower value 1 | locus YPR167C, strain met16, stronger effect = lower value 0.996 | strain wtn01, stronger effect = lower value 0.997
